Reference: PubChem BioAssay (NCATS)

Assay: High-throughput drug toxicity screening in the BPDCN cell line Gen2.2 (AID 1224824);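 also: cells exposed to compounds for 48 h before reading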
Details: Gen2.2 BPDCN cells; at 45.8 µM (top of the series) unless noted
Method in brief: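 CellTiter-Glo luminescence read after 48 h compound exposure at 37 C defines viability; percent activity set with DMSO as 100% and bortezomib (9.2 uM final) as 0%. 500 exponentially growing cells per well, RPMI plus 10% FBS.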

| SMILES | cell viability, % of control (lower = more cytotoxic) |
| --- | --- |
| Nc1nc(=O)n([C@H]2C[C@H](O)[C@@H](CO)O2)cc1F | 190% |
| N#Cc1c(C2CCNCC2)cc(-c2c(O)cccc2OCC2CC2)nc1N | 7.25% |
| Oc1cc2c(cc1O)C1c3ccc(O)c(O)c3OCC1(O)C2 (centres undefined) | 167% |
| CN[C@@H]1C[C@H]2O[C@@](C)([C@H]1OC)n1c3ccccc3c3c4c(c5c6ccccc6n2c5c31)C(=O)N[C@H]4O | 13% |
| NC(=O)Nc1cc(-c2ccc(CN3CCOCC3)cc2)sc1C(N)=O | 26.1% |
| FC(F)(F)c1ccc(Nc2nc3ccc(Oc4ccnc(-c5ncc(C(F)(F)F)[nH]5)c4)cc3[nH]2)cc1 | 14.5% |
| COC(=O)[C@@H]1CC2=CC(=O)CC[C@]2(C)[C@@]23O[C@@H]2C[C@@]2(C)[C@H](CC[C@@]24CCC(=O)O4)[C@@H]13 | 132% |
| COc1ccc(S(=O)(=O)Nc2cc(-c3c(O)ccc4ccccc34)c(O)c3ccccc23)cc1 | 5.48% |
| Cc1cc(C(=O)NOCCO)c(Nc2ccc(I)cc2F)n(C)c1=O | 7.2% |
| CC(C)(C)[C@H](NC(=O)c1ccc(N)c(Cl)c1)C(=O)N1CCC[C@@H]1C(=O)N[C@H](C#N)CC(=O)O | 14.9% [at 3.51 µM] |
| O=C1NCCc2[nH]c(-c3ccncc3)cc21 | 3.21% |
| COc1ccnc2[nH]cc(C(=O)C(=O)N3CCN(C(=O)c4ccccc4)C[C@@H]3C)c12 | 172% |
| CCC[C@H]1C[C@H](C(=O)N[C@@H]([C@@H]2O[C@@H](SC)[C@@H](O)[C@@H](O)[C@@H]2O)[C@H](C)Cl)N(C)C1 | 155% |
| CC(C)(O)CC[C@@H](O)[C@](C)(O)[C@H]1CC[C@@]2(O)C3=CC(=O)[C@@H]4C[C@@H](O)[C@@H](O)C[C@]4(C)[C@@H]3CC[C@]12C | 104% |
| CC(C)C[C@H](NC(=O)[C@@H](NC(=O)c1cccc(-c2ccccc2)n1)[C@@H](C)O)B(O)O | 3.77% |
| CON=C(C(=O)N[C@@H]1C(=O)N2C(C(=O)O)=C(CSC(=O)c3ccco3)CS[C@H]12)c1csc(N)n1 | 7.56% |
| CCN(C(=O)c1c(O)c2c(Cl)cccc2n(C)c1=O)c1ccccc1 | 112% |
| C[C@H]1[C@@H](OC(=O)CCC(=O)O)O[C@@H]2O[C@@]3(C)CC[C@@H]4[C@H](C)CC[C@@H]1[C@@]24OO3 | 9.55% |
| Cn1cc(C[C@@H](N)C(=O)O)c2ccccc21 | 152% [at 23.2 µM] |
| COc1cc([C@@H]2c3cc4c(cc3[C@@H](O[C@@H]3O[C@@H]5CO[C@@H](c6cccs6)O[C@@H]5[C@H](O)[C@@H]3O)[C@H]3COC(=O)[C@H]23)OCO4)cc(OC)c1O | 27.7% |

| SMILES | cell viability, % of control (lower = more cytotoxic) |
| --- | --- |
| Cc1coc2c1C(=O)C(=O)c1c-2ccc2c(C)cccc12 | 45.1% |
| C=C(C)[C@@H]1CC[C@]2(C)CC[C@]3(C)[C@H](CC[C@@H]4[C@@]5(C)CC[C@H](O)C(C)(C)[C@H]5CC[C@]43C)[C@@H]12 | 162% |
| CC(=O)N[C@@H]1[C@H](O[C@@H]2c3ccc(c(Cl)c3)Oc3cc4cc(c3O[C@H]3O[C@H](CO)[C@@H](O)[C@H](O)[C@H]3NC(=O)CCCCCCCC(C)C)Oc3ccc(cc3Cl)C[C@H]3NC(=O)[C@H](N)c5ccc(O)c(c5)Oc5cc(O)cc(c5)[C@H](NC3=O)C(=O)N[C@H]4C(=O)N[C@H]3C(=O)N[C@@H]2C(=O)N[C@@H](C(=O)O)c2cc(O)cc(O[C@H]4O[C@H](CO)[C@@H](O)[C@H](O)[C@H]4O)c2-c2cc3ccc2O)O[C@H](CO)[C@@H](O)[C@@H]1O | 82.7% |
| CC(=O)NCC(=O)N1[C@H]2CC[C@H]1c1cc(Nc3ncc(C(F)(F)F)c(NC4CCC4)n3)ccc12 | 2.71% |
| CN1C(C(=O)Nc2ccccn2)=C(O)c2sc(Cl)cc2S1(=O)=O | 59.6% |
| CCOC(=O)N1CCN([N+]([O-])=NOc2ccc([N+](=O)[O-])cc2C#N)CC1 | 17.2% |
| O=C1NC(O)CCN1[C@@H]1O[C@H](CO)[C@H](O)[C@H]1O (some centres undefined) | 105% |
| CC(C)(O)[C@H]1CC[C@@](C)([C@H]2[C@@H](O)C[C@@]3(C)[C@@H]4C[C@H](O[C@@H]5O[C@H](CO)[C@@H](O)[C@H](O)[C@@H]5O)[C@H]5C(C)(C)[C@@H](O[C@@H]6OC[C@@H](O)[C@H](O)[C@@H]6O)CC[C@@]56C[C@@]46CC[C@]23C)O1 | 1050% |
| C[C@@H]1CC[C@@]2(OC1)OC1CC3C4CC=C5CC(O)CCC5(C)C4CCC3(C)C1[C@@H]2C (some centres undefined) | 128% |
| CC(C)Oc1ccc(C(=O)N[C@H](CNC(=O)CN(C)C)Cc2ccc(-c3cn4cccc([C@H](C)O)c4n3)cc2)cc1Cl | 61.2% |
| c1cc(N[C@@H]2CCNC2)nc(-c2cnc3ccc(-c4cn[nH]c4)cn23)c1 | 3.68% |
| Nc1ccc(C(=O)Nc2cccc(-c3nc(N4CCOCC4)c4oc5ncccc5c4n3)c2)cn1 | 15.1% |
| CC[C@H]1OC(=O)[C@H](C)[C@@H](O[C@H]2C[C@@](C)(OC)[C@@H](O)[C@H](C)O2)[C@H](C)[C@@H](O[C@@H]2O[C@@H](C)C[C@H](N(C)C)[C@@H]2O)[C@](C)(O)C[C@@H](C)C(=O)[C@H](C)[C@@H](O)[C@]1(C)O | 73.8% |
| O=C(NCc1ccccc1)[C@H](Cc1ccccc1)NC(=O)[C@@H]1O[C@@H]1C(=O)NCCc1ccc(O)cc1 | 49% |
| C#CCC(Cc1cnc2nc(N)nc(N)c2n1)c1ccc(C(=O)N[C@@H](CCC(=O)O)C(=O)O)cc1 (some centres undefined) | 51.7% |
| COc1ccc(C=Cc2cc(OC)c(OC)c(OC)c2)cc1NC(=O)[C@H](N)CO | 6.82% |
| CC(C)(N)c1ccc(-c2nc3ccccc3nc2-c2ccccc2)cc1 | 8.3% |
| C[C@](Cc1c[nH]c2ccccc12)(NC(=O)OC1C2CC3CC(C2)CC1C3)C(=O)NC[C@H](NC(=O)CCC(=O)O)c1ccccc1 (some centres undefined) | 308% |
| COc1cc(C)c(C=CC(C)=CC=CC(C)=CC(=O)O)c(C)c1C | 336% |
